Data from PubChem BioAssay (NCATS).
*1 amine or outer side, *2 acyl side, *3 side chain or, on linkers, in order; H or OH if unused. Where a SMILES comes first, the peptide text is derived from it. Non-standard residues stand in square brackets, D forms with d. Residues, ends and D or L forms follow the SMILES beside them. Bridges are numbered along the chain shown (N, C = ends). Roman numbers before positions name the chains, in order. [ ]: non-standard residue; d: D form. ξ: configuration not given here. Actinocin(9to1) = Cc1c2oc3c(C)ccc(C(=O)[*:1])c3nc-2c(C(=O)[*:2])c(N)c1=O; Orn = NCCC[C@H](N)C(=O)O; ξNMeV = CNC(C(=O)O)C(C)C; ξV = CC(C)C(N)C(=O)O; Sar = CNCC(=O)O

Test: qHTS profiling for inhibitors of Plasmodium falciparum (DD2) proliferation (AID 743323)
Conditions: lower = more inhibition; at 28.7 µM (top of the series) unless noted
How it was run: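 Parasite proliferation measured via DNA-dye fluorescence, as uninfected erythrocytes lack DNA. Cultures at 0.3% parasitemia and 2.5% hematocrit incubated 72 h with compound; signal scaled between vehicle and 0.29 uM artemisinin wells.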

SMILES | activity, percent of control
CCOc1cc2ncc(C#N)c(Nc3ccc(OCc4ccccn4)c(Cl)c3)c2cc1NC(=O)/C=C/CN(C)C | 5.17%
Cc1c2oc3c(C)ccc(C(=O)N[C@@H]4C(=O)NC(C(C)C)C(=O)N5CCC[C@H]5C(=O)N(C)CC(=O)N(C)C(C(C)C)C(=O)O[C@@H]4C)c3nc-2c(C(=O)N[C@@H]2C(=O)NC(C(C)C)C(=O)N3CCC[C@H]3C(=O)N(C)CC(=O)N(C)C(C(C)C)C(=O)O[C@@H]2C)c(N)c1=O (stereo partly drawn) (I: T[ξV]P[Sar][ξNMeV] / II: T[ξV]P[Sar][ξNMeV]; ester I:1-I:C, II:1-II:C; linker I:N-II:N via Actinocin(9to1)) | -1.83%
O=c1cc(C2=CC=CC3Sc4ccccc4SC23)oc(N2CCOCC2)c1 (stereo not drawn) | 88.7%
CCCCCCCCCCCCCCCCCCOP(=O)([O-])OC1CC[N+](C)(C)CC1 | 114% [at 18.4 µM]
CCC1(Cc2ccc(N)cc2)CCC(=O)NC1=O (stereo not drawn) | 97.2% [at 57.5 µM]
O=C(O)CC/C=C\CC[C@H]1[C@@H](N2CCCCC2)[C@@H](O)C[C@@H]1OCc1ccc(-c2ccccc2)cc1 | 86.9%
CN1CCC(CN2c3ccccc3Sc3ccccc32)C1 (stereo not drawn) | 26.9%
CN(NC(=O)CC(=O)NN(C)C(=S)c1ccccc1)C(=S)c1ccccc1 | 4.04% [at 57.5 µM]
CCCC(=O)O[C@]1(C(=O)CCl)[C@H](C)C[C@@H]2[C@H]3CCC4=CC(=O)C=C[C@]4(C)[C@@]3(F)C(=O)C[C@@]21C | 1.4%
CC(NC(=O)Cc1cc(F)cc(F)c1)C(=O)NC(C(=O)OC(C)(C)C)c1ccccc1 (stereo not drawn) | 97.7%
CC[C@@H](C(=O)O)C1CC[C@H](C)C([C@@H](C)[C@H](O)[C@H](C)C(=O)[C@H](CC)C2O[C@]3(C=C[C@@H](O)[C@]4(CC[C@@](C)(C5CC[C@](O)(CC)[C@H](C)O5)O4)O3)[C@H](C)C[C@@H]2C)O1 (stereo partly drawn) | -0.726%
C[C@@H]1CCC2[C@@H](C)[C@@H](O)O[C@@H]3O[C@@]4(C)CC[C@@H]1[C@@]23OO4 (stereo partly drawn) | -0.207%
C[C@@H]1CCN(C(=O)CC#N)C[C@@H]1N(C)c1ncnc2[nH]ccc12 | 99.8%
CNC1CCN(C(Cc2cccc(-c3ccncc3)c2)C(=O)c2sc3c(F)ccc(F)c3c2Cl)CC1 (stereo not drawn) | 0.386%
COC(=O)C1=C(C)NC(C)=C(C(=O)OCCCN2CCC(c3ccccc3)(c3ccccc3)CC2)[C@H]1c1cccc([N+](=O)[O-])c1 | -0.102%
CC(C)C[C@@H]1NC(=O)[C@H](CCCN)NC(=O)[C@H](C(C)C)NC(=O)[C@@H]2CCCN2C(=O)[C@@H](Cc2ccccc2)NC(=O)[C@H](CC(C)C)NC(=O)[C@H](CCCN)NC(=O)[C@H](C(C)C)NC(=O)[C@@H]2CCCN2C(=O)[C@@H](Cc2ccccc2)NC1=O (cyclo(V[Orn]L[dF]PV[Orn]L[dF]P)) | -0.499%
CCC1(O)CC2CN(CCc3c([nH]c4ccccc34)[C@@](C(=O)OC)(c3cc4c(cc3OC)N(C=O)[C@H]3[C@](O)(C(=O)OC)[C@H](OC(C)=O)[C@]5(CC)C=CCN6CC[C@]43[C@@H]65)C2)C1 (stereo partly drawn) | 13.7%
Cc1nnc(C(C)C)n1C1CC2CCC(C1)N2CC[C@H](NC(=O)C1CCC(F)(F)CC1)c1ccccc1 (stereo partly drawn) | 102%
CCN(CC)Cc1cc(Nc2ccnc3cc(Cl)ccc23)ccc1O | 2.43% [at 9.63 µM]
NC(=O)Nc1cc(-c2ccc(CN3CCOCC3)c(F)c2)sc1C(=O)N[C@H]1CCCNC1 | 1.39%

Test: qHTS profiling for inhibitors of Plasmodium falciparum (HB3) proliferation (AID 743324);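 also: 100% = DMSO vehicle wells and 0% = artemisinin-treated control wells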
Conditions: Plasmodium falciparum HB3 blood-stage proliferation; at 28.7 µM (top of the series) unless noted
How it was run: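 P. falciparum HB3 grown in erythrocytes (0.3% parasitemia, 2.5% hematocrit final) with compound for 72 h at 37 C, 5% CO2. Parasite DNA detected by SYBR Green after saponin/triton lysis overnight; normalized to 0.29 uM artemisinin and DMSO.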

SMILES | remaining proliferation (% of control), lower = more inhibition
CCOc1cc2ncc(C#N)c(Nc3ccc(OCc4ccccn4)c(Cl)c3)c2cc1NC(=O)/C=C/CN(C)C | -0.513%
Cc1c2oc3c(C)ccc(C(=O)N[C@@H]4C(=O)NC(C(C)C)C(=O)N5CCC[C@H]5C(=O)N(C)CC(=O)N(C)C(C(C)C)C(=O)O[C@@H]4C)c3nc-2c(C(=O)N[C@@H]2C(=O)NC(C(C)C)C(=O)N3CCC[C@H]3C(=O)N(C)CC(=O)N(C)C(C(C)C)C(=O)O[C@@H]2C)c(N)c1=O (stereo partly drawn) (I: T[ξV]P[Sar][ξNMeV] / II: T[ξV]P[Sar][ξNMeV]; ester I:1-I:C, II:1-II:C; linker I:N-II:N via Actinocin(9to1)) | -2.59%
O=c1cc(C2=CC=CC3Sc4ccccc4SC23)oc(N2CCOCC2)c1 (stereo not drawn) | 76.5%
CCCCCCCCCCCCCCCCCCOP(=O)([O-])OC1CC[N+](C)(C)CC1 | 112% [at 18.4 µM]
CCC1(Cc2ccc(N)cc2)CCC(=O)NC1=O (stereo not drawn) | 89.8% [at 57.5 µM]
O=C(O)CC/C=C\CC[C@H]1[C@@H](N2CCCCC2)[C@@H](O)C[C@@H]1OCc1ccc(-c2ccccc2)cc1 | 76.1%
CN1CCC(CN2c3ccccc3Sc3ccccc32)C1 (stereo not drawn) | 21.8%
CN(NC(=O)CC(=O)NN(C)C(=S)c1ccccc1)C(=S)c1ccccc1 | 5.46%
CCCC(=O)O[C@]1(C(=O)CCl)[C@H](C)C[C@@H]2[C@H]3CCC4=CC(=O)C=C[C@]4(C)[C@@]3(F)C(=O)C[C@@]21C | 1.97%
CC(NC(=O)Cc1cc(F)cc(F)c1)C(=O)NC(C(=O)OC(C)(C)C)c1ccccc1 (stereo not drawn) | 104%
CC[C@@H](C(=O)O)C1CC[C@H](C)C([C@@H](C)[C@H](O)[C@H](C)C(=O)[C@H](CC)C2O[C@]3(C=C[C@@H](O)[C@]4(CC[C@@](C)(C5CC[C@](O)(CC)[C@H](C)O5)O4)O3)[C@H](C)C[C@@H]2C)O1 (stereo partly drawn) | -1.24%
C[C@@H]1CCC2[C@@H](C)[C@@H](O)O[C@@H]3O[C@@]4(C)CC[C@@H]1[C@@]23OO4 (stereo partly drawn) | -0.144%
CNC1CCN(C(Cc2cccc(-c3ccncc3)c2)C(=O)c2sc3c(F)ccc(F)c3c2Cl)CC1 (stereo not drawn) | -0.323%
COC(=O)C1=C(C)NC(C)=C(C(=O)OCCCN2CCC(c3ccccc3)(c3ccccc3)CC2)[C@H]1c1cccc([N+](=O)[O-])c1 | -0.517%
CC(C)C[C@@H]1NC(=O)[C@H](CCCN)NC(=O)[C@H](C(C)C)NC(=O)[C@@H]2CCCN2C(=O)[C@@H](Cc2ccccc2)NC(=O)[C@H](CC(C)C)NC(=O)[C@H](CCCN)NC(=O)[C@H](C(C)C)NC(=O)[C@@H]2CCCN2C(=O)[C@@H](Cc2ccccc2)NC1=O (cyclo(V[Orn]L[dF]PV[Orn]L[dF]P)) | -1.03%
CCC1(O)CC2CN(CCc3c([nH]c4ccccc34)[C@@](C(=O)OC)(c3cc4c(cc3OC)N(C=O)[C@H]3[C@](O)(C(=O)OC)[C@H](OC(C)=O)[C@]5(CC)C=CCN6CC[C@]43[C@@H]65)C2)C1 (stereo partly drawn) | 8.78%
Cc1nnc(C(C)C)n1C1CC2CCC(C1)N2CC[C@H](NC(=O)C1CCC(F)(F)CC1)c1ccccc1 (stereo partly drawn) | 96.7%
NC(=O)Nc1cc(-c2ccc(CN3CCOCC3)c(F)c2)sc1C(=O)N[C@H]1CCCNC1 | 2.42%
